Measurements reported in PubChem BioAssay (NCI).
The panel holds about 83,000 compounds, 20% with a hit somewhere; the sample as a whole holds those more often.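 The endpoint reported here, percent growth, reads 100 for growth as untreated, 0 for no net growth and -100 for all cells dead.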 Unmarked numbers belong to inactive results. Active and inactive are the calls of the source. How the source made its calls: active means growth percent below 10; inactive means the rest.

Test system: MDA-MB-468 breast
Assay: NCI-60 one-dose screen, 48 h (100 = growth as untreated, 0 = no growth, -100 = all killed)
Conditions: 10 µM unless noted

Row | Structure (SMILES) | growth
1 | CCc1ccc(-c2ccc(=O)n(-c3ccc(S(N)(=O)=O)cc3)n2)cc1 | 7.89% (active)
2 | O=C(Nc1ccc(Cl)cc1)c1cc2ccccc2cc1OP(=O)(O)O | 71.3%
3 | CC1SC(c2c(Cl)cccc2Cl)N(NC(=O)c2[nH]c3ccc(F)cc3c2-c2ccccc2)C1=O (stereo not given) | 66.8%
4 | CCCCN(CCCC)c1cc(C(=O)CCCCCN)c2ccccc2n1 | 84.5%
5 | CNC(=O)c1cc(Oc2ccc3nc(NC(=O)c4cc(N5CCOCC5)cc(C(F)(F)F)c4)sc3c2)ccn1 | 63.7%
6 | O=C1c2cccc3c(-c4ccc(-c5nc6c7ccccc7c7ccccc7c6[nH]5)cc4)ccc(c23)C(=O)N1CCN1CCNCC1 | 81.5%
7 | Nc1nnc2cc(F)ccc2n1 | 122%
8 | CN(CCCCCCCCNc1ccnc2ccccc12)Cc1ccc(-c2ccc(-c3ccc(C#N)cc3)s2)cc1 | -50.4% (active)
9 | O=C1c2c(c3c4cccnc4[nH]c3c3ccc4ccccc4c23)C(=O)N1CCN1CCNCC1 | 87.1%
10 | COc1ccc2c(c1)c(-c1nc(-c3c[nH]c4ncccc34)cs1)cn2CCCN1CCCCC1 | 57.9%
11 | CC(C)c1c(C(=O)c2ccccc2)c(-c2ccccc2)c(-c2ccc(F)cc2)n1CC[C@@H](O)C[C@@H](O)CC(=O)O | 39.2%
12 | O=C1Nc2ccccc2/C1=C\c1nc(-c2ccccc2F)n2ccccc12 | 8.76% (active)
13 | COc1ccc2c(c1)nc(N)c1c3cc(OC)c(OC)cc3cn21 | 2.7% (active)
14 | CC1C(=NC(=O)c2cnccn2)C(C)C(c2ccc(Cl)cc2)NC1c1ccncc1 (stereo not given) | 92.9%
15 | COc1ccc(/C=N/C2=NNC(C)(c3ccccc3O)N2C(Cc2c[nH]c3ccccc23)C(=O)O)cc1 (stereo not given) | -3.81% (active)
16 | COc1ccc(-c2nsc3c2NC(=O)CC3c2cccc(Cl)c2)cc1 (stereo not given) | -6.39% (active)
17 | Cc1ccc(/C=C2/C(=O)Nc3cc(Cl)c(-c4csc(N)n4)cc32)cc1 | 15.2%
18 | N#Cc1ccc(N2Cc3cc(Cl)ccc3OC3=C2C(=O)N(Cc2ccc(F)cc2)C3=O)cc1 | -68.2% (active)
19 | COc1cccc(N=Nc2cccc(OC)c2)c1 | 87.2%
20 | C=C(C)[C@@H]1CC[C@]2(C(=O)N=C=S)CC[C@]3(C)[C@H](CC[C@@H]4[C@@]5(C)CCC(=O)C(C)(C)[C@@H]5CC[C@]43C)[C@@H]12 | 11.2%

Row | Structure (SMILES) | growth
21 | COc1cc2cc(Oc3ccc(NC(=O)Nc4ccc(F)c(C(F)(F)F)c4)cc3)c(C)nc2cc1OCCN1CCOCC1 | -15.6% (active)
22 | Nc1ncnc2nc(Br)[nH]c12 | 102%
23 | C#CCN(Cc1ccc2nc(N)[nH]c(=O)c2c1)c1ccc(C(=O)NC(CCC(=O)O)C(=O)O)cc1 (stereo not given) | 37.7%
24 | CN(CCCCCl)P(=O)(OCc1ccc([N+](=O)[O-])o1)C(F)(F)c1ccc(CC(=O)NC[C@@H](O)/C=C\[C@@H](O)[C@H](CO)Cc2ccccc2)cc1 (stereo not given in full) | 55%
25 | COc1cnc2c(c1)C(=O)c1c-2n(CCCNC(C)C)c(=O)c2cc([N+](=O)[O-])ccc12 | -55.8% (active)
26 | COc1cc(/C=C2\C(=O)N(c3c(Cl)cccc3Cl)c3ccccc32)cc(OC)c1OCCCCCCn1c2ccccc2c(=O)c2ccccc21 | 108%
27 | Cc1cc(C)n(-c2nnc3n2N=C(c2ccc(-c4ccccc4)cc2)CS3)n1 | -5.89% (active)
28 | CN(Cc1cc(Br)cc(Br)c1O)Cc1cc(Br)cc(Br)c1O | -1.21% (active)
29 | CCCCN1C=CCN(CCCC)C1 | -1.66% (active)
30 | NNC(=O)N/N=C1\C(=O)N(c2nccs2)C(=O)C(=O)C1c1nc2ccccc2s1 (stereo not given) | 106%
31 | N#Cc1c(-c2ccc(Cl)cc2)nc(NN2C(=O)c3ccccc3C2=O)nc1N1CCOCC1 | 99.4%
32 | C=C(CN1CC=CCC1)[C@@H]1CC[C@]2(COC(C)=O)CC[C@]3(C)[C@H](CC[C@@H]4[C@@]5(C)CC[C@H](O)C(C)(C)[C@@H]5CC[C@]43C)[C@@H]12 | 95%
33 | CCCCCCCCCCCCCCCCN(CC)CC | -85.3% (active)
34 | CC(=O)Oc1ccc(N2C(=O)C(Cl)=C(Nc3cccc(C(F)(F)F)c3)C2=O)cc1 | 96.1%
35 | COc1ccc2c(c1)c1nc3cc(C)c(C)cc3nc1n2CCN(C)C | -2.58% (active)
36 | Cc1nc2c(c(=O)[nH]1)OCN(Cc1ccccc1)C2 | 108%
37 | O=C(/C=C/c1ccccc1)Oc1ccc(/C=C/c2cc(OC(=O)/C=C/c3ccccc3)cc(OC(=O)/C=C/c3ccccc3)c2)cc1 | 99.4%
38 | COc1ccccc1C(=O)Nc1cccc2c1C(=O)C(=O)C=C2 | 103%
39 | O=C(N/N=C/c1cc([N+](=O)[O-])ccc1O)c1cccc2ccccc12 | -8.62% (active)
40 | COC(=O)c1nc(=S)[nH]c(C(=O)OC)c1C(=O)c1ccccn1 | 19.3%
